# Source: PubChem BioAssay (National Center for Advancing Translational Sciences (NCATS))
# An excerpt weighted towards active compounds, which were near 1.5% of everything screened.
# RECQ1 inh-1: qHTS Assay for Inhibitors of RecQ-Like Dna Helicase 1 (RECQ1) | ATP-dependent DNA helicase Q1 (Homo sapiens), P46063 | RECQ1 DNA unwinding, red fluorescence kinetic read | Potency, µM (highest dose often 57.3 µM), for the others: at the highest dose activity, negative = inhibition, usual class: inhibitors | 240,000 compounds, 0.54% hits;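 also: potency is read from the fitted curve at half-maximal effect; plate controls were vehicle for no effect and no enzyme for full effect; nearly all actives have a fitted effect of over 30% in size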
#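 RECQ1T1 50 nM; forked duplex (20 bp + 30-nt ss tails) 200 nM, ATP 2 mM final; pH 8.0, 2 mM MgCl2, 2.5 ug/ml poly(dI-dC); 15 min compound preincubation; discontinuous kinetic read over 2 h at RT.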
# BLM helicase inh: qHTS Assay for Inhibitors of Bloom's syndrome helicase (BLM); recombinant BLM DNA unwinding, fluorescence dequenching; 350,000 compounds, 0.2% hits; Potency, µM (series often up to 56.1 µM), for the others: at the highest dose activity change, negative = inhibition, hits mostly inhibitors;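 also: potency is read from the fitted curve at half-maximal effect; plate controls were vehicle for no effect and no enzyme for full effect; nearly all actives have a fitted effect of over 35% in size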
# FEN1 inhibitor: qHTS Assay for the Inhibitors of Human Flap endonuclease 1 (FEN1); P39748; Recombinant FEN1 flap cleavage, fluorescence, 15 min; Potency, µM (titrated, usually from 114 µM), for the others: top-dose activity change, negative = inhibition, hits mostly inhibitors; 390,000 compounds, 0.35% hits; AID 588795, 2011; also: potency is read from the fitted curve at half-maximal effect; nearly all actives have a fitted effect of over 65% in size
#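 Quantitative HTS format: each compound was titrated, incubated with 10 nM nuclease for 15 min at room temperature, then challenged with flap substrate at 50 nM final. Signal change over 15 min gave concentration–effect curves.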
# GCN5L2 inh: qHTS Assay for Inhibitors of GCN5L2 | Histone acetyltransferase KAT2A (Homo sapiens), Q92830 | GCN5L2 HAT assay, ThioGlo1 CoA-SH fluorescence | Potency, µM (highest dose often 58.9 µM), inactives show at the highest dose activity change, negative = inhibition, hits mostly inhibitors | 390,000 compounds, 0.21% hits | AID 504327, 2011; also: potency is read from the fitted curve at half-maximal effect
# Target sequence (Q92830 whole entry, looked up): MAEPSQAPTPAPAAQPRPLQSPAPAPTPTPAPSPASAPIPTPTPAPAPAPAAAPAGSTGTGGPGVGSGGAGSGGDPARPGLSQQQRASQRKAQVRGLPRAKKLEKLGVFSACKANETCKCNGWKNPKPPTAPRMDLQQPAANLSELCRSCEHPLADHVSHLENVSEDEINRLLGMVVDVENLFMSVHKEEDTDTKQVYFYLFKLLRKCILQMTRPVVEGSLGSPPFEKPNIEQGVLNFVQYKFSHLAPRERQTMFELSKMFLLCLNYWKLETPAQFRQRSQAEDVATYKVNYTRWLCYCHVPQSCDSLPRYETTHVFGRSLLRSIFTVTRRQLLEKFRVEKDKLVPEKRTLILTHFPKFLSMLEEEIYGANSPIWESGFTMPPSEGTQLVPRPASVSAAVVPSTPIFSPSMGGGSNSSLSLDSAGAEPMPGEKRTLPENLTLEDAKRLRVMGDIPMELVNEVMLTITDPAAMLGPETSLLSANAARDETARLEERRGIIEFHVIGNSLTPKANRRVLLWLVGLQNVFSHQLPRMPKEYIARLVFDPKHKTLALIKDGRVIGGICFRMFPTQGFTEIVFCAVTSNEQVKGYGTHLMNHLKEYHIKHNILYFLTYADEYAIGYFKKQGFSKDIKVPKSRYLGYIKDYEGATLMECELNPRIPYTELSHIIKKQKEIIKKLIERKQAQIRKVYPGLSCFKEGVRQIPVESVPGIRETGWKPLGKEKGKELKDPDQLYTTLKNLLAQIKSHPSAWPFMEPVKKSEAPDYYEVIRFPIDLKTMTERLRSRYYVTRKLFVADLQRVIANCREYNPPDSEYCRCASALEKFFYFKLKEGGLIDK
#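 ThioGlo1-coupled HAT assay: 20nM GCN5L2, 70uM acetyl-CoA, 75uM H3(1-25) peptide, pH 7.5. Fluorescence read at 340/540nm at start and after 20 min at room temperature.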
# APE1 inh: qHTS Assay for Inhibitors of the Human Apurinic/apyrimidinic Endonuclease 1 (APE1) | DNA repair nuclease/redox regulator APEX1 (Homo sapiens), P27695 | AID 2517, 2012 | 350,000 compounds, 0.35% hits | Potency, µM (series often up to 65.8 µM), for the others: at the highest dose activity change, negative = inhibition, most hits filed as inhibitors | recombinant APE1, TAMRA/BHQ-2 abasic DNA cleavage fluorescence;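 also: potency is read from the fitted curve at half-maximal effect; plate controls were vehicle for no effect and reference inhibitor for full effect; nearly all actives have a fitted effect of over 55% in size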
#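 Readout is kinetic fluorescence (ex 525, em 598 nm) from cleavage of 50 nM TAMRA/BHQ-2 THF abasic duplex by 0.75 nM APE1, compound added 15 min beforehand at RT.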
# PI5P4K alpha inh: qHTS for Inhibitors of phosphatidylinositol 5-phosphate 4-kinase (PI5P4K). Phosphatidylinositol 5-phosphate 4-kinase type-2 alpha (Homo sapiens), P48426. PI5P4Kalpha enzyme, ADP-Glo luminescence, 60 min; active compounds read low. max response, %. 330,000 compounds, 1.2% hits. AID 652105, 2013; active = max response of -50% or lower; inconclusive = between -30% and -50%; inactive = -30% or higher; also: value at the top dose of about 77 µM
#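 Human PI5P4Kalpha with substrate in 0.038 M HEPES pH 7.4, 0.28 mM EGTA, 0.1% CHAPS, 5% DMSO; reaction started with 5 microM ATP (final), 60 min at room temperature. ADP formed read by ADP-Glo luminescence.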
# RECQ1 inh-2: Confirmation qHTS Assay for Inhibitors of RecQ-Like Dna Helicase 1 (RECQ1) - Round 2 Cherry Picks; shares compounds with RECQ1 inh-1; recombinant RECQ1 DNA unwinding, red fluorescence; Potency, µM (series often up to 119 µM), for the others: at the top dose activity, negative = inhibition, actives largely listed as inhibitors; 1,100 compounds, 15% hits; AID 504841, 2011; also: potency is read from the fitted curve at half-maximal effect; nearly all actives have a fitted effect of over 50% in size
# * = called active by the depositor; i = inactive; ? = inconclusive; · = not tested or not shown; [ ] = another dose, or the depositor's remark. Unless noted, calls follow the shape of the dose curve; as a rule, active = well fitted curve in the direction sought with a large enough effect; inconclusive = small, poorly fitted or top-dose-only effect, or another doubt; inactive = no such curve, though single readings can be large; an effect the other way counts as inactive or inconclusive. Unless noted, % is scaled to controls: 0 for no effect and ±100 for the full control effect.
SMILES,RECQ1 inh-1,BLM helicase inh,FEN1 inhibitor,GCN5L2 inh,APE1 inh,PI5P4K alpha inh,RECQ1 inh-2
Cc1cccc(N=C2NC(=O)/C(=C/C=C/c3ccco3)S2)c1,35µM*,?,?,-3%,?,-67*,?
COc1cc(C=O)ccc1O,-7%,1%,·,-12%,-1%,·,·
Cc1nn2c(COc3ccc(NC(=O)C(C)C)cc3)nnc2c2ccccc12,?,1%,10%,0%,9%,-5,-9%
O=C(O)c1c2c(nc3ccc(Cl)cc13)CCC2,28µM*,-4%,-11%,-19%,?,4,-25%
O=C(O)CCC/C=C\C[C@@H]1[C@@H](CC[C@@H](O)CCc2ccccc2)[C@H](O)C[C@@H]1O,8%,0%,·,5%,16%,·,·
CCn1c(=O)c(-c2cc(=O)[nH][nH]2)c(O)c2ccccc21,25µM*,-4%,1%,4%,-4%,-5,3%
Cc1ccc(NC2=Nc3ccccc3N3C2=Nc2c(c(C)nn2-c2ccccc2)C3c2ccc(O)c(O)c2)cc1 (stereo not drawn),32µM*,-14%,6%,-8%,0%,-75*,?
CCOC(=O)C(=C1Nc2ccccc2N1)n1c(-c2cnccn2)nc2ccccc21,·,·,·,·,·,-7,·
COC(=O)CCC(=O)OC1(C)C(=O)C=C2C=C(C3CC3)N(c3ccc(OC)cc3)C=C2C1=O (stereo not drawn),-13%[11.5 µM],-8%[12.4 µM],·,·,-1%[12.4 µM],·,·
O=C(CSc1ccccn1)Nc1nc2ccccc2s1,-9%,-3%,11%,-2%,-8%,-2,·
CC(=O)Oc1ccc(-c2cc3ccccc3oc2=O)cc1,·,·,5%,·,·,3,·
COC(=O)C1=C[C@@H](C(=O)OC)C2C3=C(C(=O)[C@@]2(C)NC(=O)c2ccccc2)[C@H](c2ccccc2)[C@@H]2C(=O)N(c4ccccc4)C(=O)[C@@H]2[C@@H]3C1 (stereo partly drawn),10%,1%,-17%,·,-5%,·,·
CC(=O)Nc1ccc(/C=C/C(=O)c2ccc(-n3nncc3-c3ccccc3)cc2)cc1,·,·,-2%,·,·,·,·
CNc1ccc(Br)cc(C(=O)/C=C/c2cccc(OC)c2)c1=O,28µM*,-29%,?,-18%,?,-26,?
COc1ccccc1NC(=O)C12CC3CC(C1)CC(c1ccc(C)cc1)(C3)C2,32µM*,-5%,-15%,-10%,-2%,·,-14%
O=C(Oc1ccccc1)C1O[C@@H]1c1ccccc1 (stereo partly drawn),0%,2%,·,·,1%,·,·
COc1ccc(Cl)cc1N1C(=O)CC(N2CCc3ccccc32)C1=O (stereo not drawn),-16%,-2%,-11%,-1%,-3%,-13,·
CC(=O)OCCN1C(=O)c2c(C)nc3ccc(S(=O)(=O)N4CCOCC4)cc3c2C1=O,-15%,-14%,·,0%,12%,·,·
O=[N+]([O-])c1cccc(C=NN=C2c3ccccc3-c3ccccc32)c1,·,·,-4%,·,·,46,·
